Assay results from PubChem BioAssay.
The source made the active and inactive calls. Unless noted, no rule for the calls is given here.

Legend:
[1] = resazurin metabolic signal in HepG2 cells – cell-based, resazurin fluorescence, 24 h, PK04 Diversity Set, profiling panel (AID 1172); conditions: HepG2 viability, higher = more signal; also: test concentration not given here
[2] = budding yeast growth changes without added modifier – OD600, strain BY4716, 24 h, basal condition, primary screen (AID 1173); conditions: S. cerevisiae BY4716 growth, OD600, 24 h; higher = more signal, called active from +8 up or from −8 down
[3] = viability profiling in MM1S myeloma cells – cell-based, resazurin fluorescence, basal, 24 h, PK04 Diversity Set, profiling panel (AID 1174); conditions: higher = more signal, called active from +8 up or from −8 down;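 also: MM1S multiple myeloma cell line; test concentration not given here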
[4] = target: Dihydroorotate dehydrogenase (quinone), mitochondrial (Plasmodium falciparum (isolate 3D7)) (UniProt Q08210); assay: inhibition of P. falciparum DHODH – biochemical, C-terminal His tag, absorbance 600 nm, primary screen (AID 1175); conditions: PfDHODH enzyme, DCIP absorbance 600 nm; higher = more signal, called active from +8 up or from −8 down;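 also: recombinant parasite enzyme with a five histidine tag at its C terminus; test concentration not given here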
[5] = inhibition of PAO1 biofilm formation – strain PAO1, LB-PBS medium, absorbance 600 nm, primary screen (AID 1176); also: test concentration not given here; conditions: P. aeruginosa PAO1 growth/biofilm, A600, 12 h; higher = more signal
[6] = growth modulation of vineyard yeast isolate – strain RM11-1a, OD600, basal, 24 h, primary screen (AID 1177);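 also: cultures grown under basal conditions with no added stressor; test concentration not given here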; conditions: S. cerevisiae RM11-1a growth, OD600, 24 h; higher = more signal, called active from +8 up or from −8 down
[7] = growth of efflux-deficient E. coli DRC39 – strain DRC39, OD650, 24 h, E. coli filamentation inducers, primary screen (AID 1178);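 also: growth measured as culture turbidity by optical density at 650 nm; test concentration not given here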; conditions: E. coli DRC39 acrAB, higher = more signal, called active from +8 up or from −8 down
[8] = growth of efflux-deficient E. coli DRC39 – strain DRC39, OD650, 48 h, E. coli filamentation inducers, primary screen (AID 1179);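 also: screen aims at cell division blockers that make cells filament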; conditions: E. coli DRC39 delta-acrAB growth, higher = more signal, called active from +8 up or from −8 down
[9] = viability profiling in RPMI8226 myeloma cells – cell-based, resazurin fluorescence, basal, 24 h, PK04 Diversity Set, profiling panel (AID 1180); conditions: higher = more signal;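 also: RPMI8826 multiple myeloma cell line at 5000 cells per well; test concentration not given here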
[10] = target: E3 ubiquitin-protein ligase XIAP (Homo sapiens) (UniProt P98170); assay: small molecules binding XIAP protein – biophysical, small-molecule microarray, fluorescence 635 nm, primary screen (AID 1181); conditions: higher = more signal;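 also: score merges 667 nm emission and signal to noise over triplicate slides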
Sequence of E3 ubiquitin-protein ligase XIAP (Homo sapiens) (P98170 whole entry, looked up): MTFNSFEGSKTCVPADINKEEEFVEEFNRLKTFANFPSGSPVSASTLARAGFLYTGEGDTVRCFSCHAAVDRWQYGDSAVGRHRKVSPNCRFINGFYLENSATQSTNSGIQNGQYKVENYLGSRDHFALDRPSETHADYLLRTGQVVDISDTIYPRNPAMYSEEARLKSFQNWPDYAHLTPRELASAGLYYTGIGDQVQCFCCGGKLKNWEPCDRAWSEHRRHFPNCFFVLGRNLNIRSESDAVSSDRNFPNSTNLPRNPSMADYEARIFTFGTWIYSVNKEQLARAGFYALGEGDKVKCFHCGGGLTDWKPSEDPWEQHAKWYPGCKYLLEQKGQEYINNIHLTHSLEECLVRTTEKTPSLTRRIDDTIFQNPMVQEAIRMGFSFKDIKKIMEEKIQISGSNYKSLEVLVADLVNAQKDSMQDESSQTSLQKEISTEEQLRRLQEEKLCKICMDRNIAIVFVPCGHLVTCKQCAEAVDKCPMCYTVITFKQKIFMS

Sequence of Dihydroorotate dehydrogenase (quinone), mitochondrial (Plasmodium falciparum (isolate 3D7)) (Q08210 whole entry, looked up): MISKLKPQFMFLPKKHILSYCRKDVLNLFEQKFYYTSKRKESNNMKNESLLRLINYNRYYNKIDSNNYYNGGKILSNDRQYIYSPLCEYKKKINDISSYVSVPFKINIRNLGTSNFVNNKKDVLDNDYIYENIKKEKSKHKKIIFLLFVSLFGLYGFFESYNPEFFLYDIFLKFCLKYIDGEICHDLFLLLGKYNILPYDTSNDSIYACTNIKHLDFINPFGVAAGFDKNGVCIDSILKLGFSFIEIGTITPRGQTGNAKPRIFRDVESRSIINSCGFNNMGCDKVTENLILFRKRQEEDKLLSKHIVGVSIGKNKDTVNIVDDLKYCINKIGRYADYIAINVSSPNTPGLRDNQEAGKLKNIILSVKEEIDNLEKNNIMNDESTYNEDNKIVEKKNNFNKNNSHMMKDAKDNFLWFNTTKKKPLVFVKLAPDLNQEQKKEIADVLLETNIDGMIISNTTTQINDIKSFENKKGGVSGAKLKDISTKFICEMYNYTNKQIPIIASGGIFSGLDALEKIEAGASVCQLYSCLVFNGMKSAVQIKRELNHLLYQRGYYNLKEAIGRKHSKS

SMILES	z-score [1]	z-score [2]	z-score [3]	composite z-score [4]	z-score [5]	z-score [6]	z-score [7]	z-score [8]	z-score [9]	composite z-score [10]
CC(C)(C)OC(=O)CC[C@]1(C(=O)N2CCCCC2)COC(c2ccc(OCCCO)cc2)=N1	2.29	-1.31 (inactive)	0.619 (inactive)	-0.509 (inactive)	-1.17 (inactive)	-0.398 (inactive)	0.134 (inactive)	0.139 (inactive)	1.41	0.162
O=C(O)[C@@H]1C[C@@H]2C(=O)N3CCC[C@H]3C(=O)N2[C@@H]1c1cccc(OCCO)c1	-0.188	-1.28 (inactive)	-0.447 (inactive)	-0.899 (inactive)	0.547 (inactive)	0.0761 (inactive)	-0.185 (inactive)	-0.685 (inactive)	-0.0605	0.338
CCN(CC)c1ccc(N2CC=CC34O[C@@H]5/C=C\CCC(C)OC(=O)C5[C@H]3C(=O)N(C(C)CO)[C@@H]4C2=O)cc1 (stereo not given in full)	0.958	-0.893 (inactive)	0.259 (inactive)	0.881 (inactive)	-1.28 (inactive)	0.507 (inactive)	0.966 (inactive)	1.39 (inactive)	0.0809	0.0727
C=C(CCCC)/C(=C/C[C@H](OC(C)=O)c1ccc(OCCO)cc1)c1cc(C(=O)OC)ccc1OC	0.757	-1.06 (inactive)	-0.0396 (inactive)	-0.793 (inactive)	0.825 (inactive)	-0.0587 (inactive)	0.487 (inactive)	0.371 (inactive)	0.621	0.0977
CCC(CC)C(O)C1C=CC2C(=O)N(c3ccccc3)C(=O)C2N1Nc1ccc([N+](=O)[O-])cc1 (stereo not given)	-0.536	0.593 (inactive)	-0.89 (inactive)	0.837 (inactive)	0.862 (inactive)	0.105 (inactive)	-0.667 (inactive)	-0.162 (inactive)	-0.587	0.0855
O=C1O[C@H](c2ccccc2)[C@H](c2ccccc2)N2[C@H]1[C@@H](C(=O)O)[C@]1(C(=O)Nc3ccc(C#CC4(O)CCCCCC4)cc31)[C@H]2c1ccc(O)cc1	0.934	-1.83 (inactive)	1.36 (inactive)	-3.2 (inactive)	0.734 (inactive)	-0.692 (inactive)	0.451 (inactive)	-0.679 (inactive)	-0.0544	-0.248
COc1cc(NN2C(C(O)c3ccccc3)C=CC3C(=O)N(C)C(=O)C32)cc(OC)c1OC (stereo not given)	-2.2	0.758 (inactive)	-1.23 (inactive)	-2.04 (inactive)	0.574 (inactive)	-0.0472 (inactive)	-0.466 (inactive)	-0.882 (inactive)	-1.32	0.0024
COCCOC(=O)N1C(=O)[C@@]2(c3ccccc31)[C@H](c1ccccc1OCCO)N1[C@H](c3ccccc3)[C@H](c3ccccc3)OC(=O)[C@H]1[C@@H]2C(=O)N1CCCCCCC1	0.293	1.7 (inactive)	-0.097 (inactive)	0.054 (inactive)	2.48 (inactive)	1.39 (inactive)	0.542 (inactive)	-1.15 (inactive)	-0.353	1.57
NC(=O)[C@@H]1[C@H]2C(=O)O[C@H](c3ccccc3)[C@H](c3ccccc3)N2[C@H](c2ccc(OCCO)cc2)[C@@]12C(=O)Nc1ccc(C#CCCO)cc12	-0.632	-0.349 (inactive)	-0.729 (inactive)	-1.26 (inactive)	1.42 (inactive)	1.27 (inactive)	0.544 (inactive)	0.721 (inactive)	-0.83	0.216
[N-]=[N+]=NCc1ccccc1C[C@]1(C(=O)N2CCOCC2)COC(c2ccc(OCCCO)cc2)=N1	0.0629	-2.42 (inactive)	0.117 (inactive)	0.42 (inactive)	0.715 (inactive)	1.43 (inactive)	2.56 (inactive)	1.71 (inactive)	0.698	0.18
Cc1ccc(N2C(=O)c3ccccc3[C@](C)(C(=O)NCc3ccccc3)[C@@H]2c2ccc(CO)cc2)nc1	-0.776	-0.878 (inactive)	1.13 (inactive)	1.07 (inactive)	0.882 (inactive)	0.741 (inactive)	0.349 (inactive)	0.329 (inactive)	0.994	-0.0326
CN(C)CCCC[C@@H]1NC(=O)[C@@H]2C[C@H](C(=O)O)[C@H](c3cccc(OCCO)c3)N2C1=O	-0.0398	-0.79 (inactive)	0.472 (inactive)	-0.126 (inactive)	0.808 (inactive)	-0.547 (inactive)	-0.175 (inactive)	0.494 (inactive)	0.259	-0.0398
